# T1: CLTC 1-363 Clathrin_propel+Clathrin-link (domain begin residue: 1, domain end residue: 363), Q00610
# T1 chain: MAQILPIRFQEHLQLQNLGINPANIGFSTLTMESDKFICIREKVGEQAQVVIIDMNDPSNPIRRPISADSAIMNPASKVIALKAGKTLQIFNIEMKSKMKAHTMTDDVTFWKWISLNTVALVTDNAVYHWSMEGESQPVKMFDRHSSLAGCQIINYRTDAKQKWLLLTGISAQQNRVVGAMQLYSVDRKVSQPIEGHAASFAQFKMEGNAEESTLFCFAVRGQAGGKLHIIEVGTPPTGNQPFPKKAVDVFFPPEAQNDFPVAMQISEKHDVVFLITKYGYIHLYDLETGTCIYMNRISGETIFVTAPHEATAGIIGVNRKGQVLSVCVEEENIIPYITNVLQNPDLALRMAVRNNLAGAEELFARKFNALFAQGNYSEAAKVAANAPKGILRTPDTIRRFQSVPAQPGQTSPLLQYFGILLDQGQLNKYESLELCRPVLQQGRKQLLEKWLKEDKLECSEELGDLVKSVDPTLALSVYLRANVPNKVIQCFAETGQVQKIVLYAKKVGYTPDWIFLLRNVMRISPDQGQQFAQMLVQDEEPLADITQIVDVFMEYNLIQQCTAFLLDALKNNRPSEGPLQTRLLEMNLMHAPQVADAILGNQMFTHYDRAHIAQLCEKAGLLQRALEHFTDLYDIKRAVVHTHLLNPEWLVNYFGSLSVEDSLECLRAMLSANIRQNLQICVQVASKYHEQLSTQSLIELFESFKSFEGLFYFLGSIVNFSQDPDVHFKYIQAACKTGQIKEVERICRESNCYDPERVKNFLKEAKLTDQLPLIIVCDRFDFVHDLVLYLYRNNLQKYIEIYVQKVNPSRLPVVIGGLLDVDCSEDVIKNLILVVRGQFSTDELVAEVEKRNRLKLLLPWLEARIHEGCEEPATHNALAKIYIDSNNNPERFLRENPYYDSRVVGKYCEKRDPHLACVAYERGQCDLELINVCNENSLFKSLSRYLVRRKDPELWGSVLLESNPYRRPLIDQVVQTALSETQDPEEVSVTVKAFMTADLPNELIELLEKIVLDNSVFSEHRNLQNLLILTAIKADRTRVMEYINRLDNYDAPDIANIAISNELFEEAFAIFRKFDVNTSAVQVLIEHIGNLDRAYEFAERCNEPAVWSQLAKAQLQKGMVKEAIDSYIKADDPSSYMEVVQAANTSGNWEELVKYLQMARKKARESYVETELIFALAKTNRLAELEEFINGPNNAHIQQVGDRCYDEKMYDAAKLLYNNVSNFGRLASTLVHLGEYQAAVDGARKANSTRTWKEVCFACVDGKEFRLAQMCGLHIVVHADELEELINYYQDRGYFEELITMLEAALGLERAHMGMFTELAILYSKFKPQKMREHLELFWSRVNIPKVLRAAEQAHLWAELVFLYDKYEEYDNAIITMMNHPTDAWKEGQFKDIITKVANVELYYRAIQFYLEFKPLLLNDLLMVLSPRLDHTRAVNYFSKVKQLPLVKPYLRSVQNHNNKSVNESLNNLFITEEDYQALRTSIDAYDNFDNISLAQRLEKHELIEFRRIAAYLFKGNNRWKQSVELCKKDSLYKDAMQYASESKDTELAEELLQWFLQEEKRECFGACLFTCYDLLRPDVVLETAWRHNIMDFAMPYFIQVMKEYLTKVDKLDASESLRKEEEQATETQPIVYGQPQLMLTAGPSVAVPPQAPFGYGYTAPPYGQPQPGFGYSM
# T2: CTDSP2 90-271 NIF (domain begin residue: 90, domain end residue: 271), O14595
# T2 chain: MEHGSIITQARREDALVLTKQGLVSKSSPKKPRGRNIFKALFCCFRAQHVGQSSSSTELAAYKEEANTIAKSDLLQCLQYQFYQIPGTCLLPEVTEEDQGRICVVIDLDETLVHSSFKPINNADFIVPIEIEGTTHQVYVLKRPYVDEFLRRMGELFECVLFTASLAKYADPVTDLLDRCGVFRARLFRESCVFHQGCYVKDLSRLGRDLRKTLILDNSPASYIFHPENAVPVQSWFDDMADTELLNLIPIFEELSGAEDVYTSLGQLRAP
# T3: CD2BP2 256-341 GYF (domain begin residue: 256, domain end residue: 341), O95400
# T3 chain: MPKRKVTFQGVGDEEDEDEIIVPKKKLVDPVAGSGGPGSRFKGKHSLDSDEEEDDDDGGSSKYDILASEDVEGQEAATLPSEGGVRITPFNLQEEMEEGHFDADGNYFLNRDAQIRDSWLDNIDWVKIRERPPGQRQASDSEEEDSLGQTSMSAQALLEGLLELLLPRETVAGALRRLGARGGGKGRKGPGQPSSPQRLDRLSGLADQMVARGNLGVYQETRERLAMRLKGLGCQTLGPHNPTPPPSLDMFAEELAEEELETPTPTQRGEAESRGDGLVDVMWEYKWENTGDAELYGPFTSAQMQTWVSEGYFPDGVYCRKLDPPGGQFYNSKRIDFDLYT
# What was measured:
# Assay in all cases: phage ELISA signal ratio (GST-PRM binding over GST background); higher = stronger binding of peptide-phage to the PRM
# [1] = molecular target: T1, CLTC 1-363 …
# Description: (§1)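 Phage-displayed random hexadecapeptides (Cys-free, flanked by invariant Gly linkers, fused to the M13 P8 major coat protein) were selected over 5 rounds against GST-fused human PRM domains. Individual clones from rounds 4-5 were tested by phage ELISA, and positive clones binding the target but not GST were sequenced. Values are the ELISA signal ratio of target over background (GST); the background signal is given separately.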
# [2] = molecular target: T2, CTDSP2 90-271 NIF (domain begin …
# Description: as §1
# [3] = molecular target: DEPDC6 20-129 DEP (domain begin residue: 20, domain end residue: 129)
# Description: as §1
# [4] = molecular target: CKS1B 1-79 CKS (domain begin residue: 1, domain end residue: 79), P61024
# Sequence of CKS1B 1-79 CKS (domain begin residue: 1, domain end residue: 79), P61024 (P61024 whole entry): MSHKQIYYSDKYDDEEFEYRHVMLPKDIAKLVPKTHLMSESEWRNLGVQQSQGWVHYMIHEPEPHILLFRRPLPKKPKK
# Description: as §1
# [5] = molecular target: DCTN1 26-97 CAP_GLY (domain begin residue: 26, domain end residue: 97), Q14203
# Sequence of DCTN1 26-97 CAP_GLY (domain begin residue: 26, domain end residue: 97), Q14203 (Q14203 whole entry): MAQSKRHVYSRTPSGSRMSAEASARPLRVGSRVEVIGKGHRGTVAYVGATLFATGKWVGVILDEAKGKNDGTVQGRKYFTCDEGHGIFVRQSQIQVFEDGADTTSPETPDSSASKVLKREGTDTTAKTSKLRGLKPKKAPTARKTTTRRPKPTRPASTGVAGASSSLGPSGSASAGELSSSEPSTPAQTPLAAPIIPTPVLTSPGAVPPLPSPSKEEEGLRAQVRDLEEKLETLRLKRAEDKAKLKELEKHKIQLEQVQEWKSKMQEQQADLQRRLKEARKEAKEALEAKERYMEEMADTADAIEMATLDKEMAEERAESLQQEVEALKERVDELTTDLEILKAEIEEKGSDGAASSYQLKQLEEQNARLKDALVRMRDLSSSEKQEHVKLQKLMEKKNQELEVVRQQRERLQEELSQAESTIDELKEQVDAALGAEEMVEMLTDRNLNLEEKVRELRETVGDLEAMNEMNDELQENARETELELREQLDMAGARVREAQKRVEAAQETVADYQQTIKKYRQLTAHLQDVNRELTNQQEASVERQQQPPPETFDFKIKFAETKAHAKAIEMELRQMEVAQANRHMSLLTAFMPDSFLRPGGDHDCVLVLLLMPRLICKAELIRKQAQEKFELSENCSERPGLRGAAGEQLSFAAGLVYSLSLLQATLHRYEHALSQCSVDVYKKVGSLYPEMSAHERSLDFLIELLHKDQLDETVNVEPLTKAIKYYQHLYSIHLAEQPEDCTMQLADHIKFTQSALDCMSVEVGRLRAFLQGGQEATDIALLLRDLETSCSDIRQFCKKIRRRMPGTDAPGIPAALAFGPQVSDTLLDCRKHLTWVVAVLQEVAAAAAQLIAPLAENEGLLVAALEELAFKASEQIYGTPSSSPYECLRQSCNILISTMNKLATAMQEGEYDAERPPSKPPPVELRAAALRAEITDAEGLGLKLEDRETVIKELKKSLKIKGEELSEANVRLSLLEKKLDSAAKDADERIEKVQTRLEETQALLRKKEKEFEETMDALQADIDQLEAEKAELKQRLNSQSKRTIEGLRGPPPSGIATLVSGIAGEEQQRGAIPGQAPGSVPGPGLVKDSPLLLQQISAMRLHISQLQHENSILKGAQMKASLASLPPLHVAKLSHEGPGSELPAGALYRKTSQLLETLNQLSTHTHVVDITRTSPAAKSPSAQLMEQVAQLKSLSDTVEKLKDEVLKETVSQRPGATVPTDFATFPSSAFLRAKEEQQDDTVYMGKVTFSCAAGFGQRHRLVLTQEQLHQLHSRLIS
# Description: as §1
# [6] = molecular target: CBX3 109-173 Chromo_shadow (domain begin residue: 109, domain end residue: 173), Q13185
# Sequence of CBX3 109-173 Chromo_shadow (domain begin residue: 109, domain end residue: 173), Q13185 (Q13185 whole entry): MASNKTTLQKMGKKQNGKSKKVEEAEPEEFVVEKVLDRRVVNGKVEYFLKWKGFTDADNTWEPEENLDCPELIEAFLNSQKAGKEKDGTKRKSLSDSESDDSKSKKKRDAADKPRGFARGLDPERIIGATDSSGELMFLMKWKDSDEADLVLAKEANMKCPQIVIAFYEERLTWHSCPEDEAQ
# Description: as §1
# [7] = molecular target: CBX5 109-173 Chromo_shadow (domain begin residue: 109, domain end residue: 173), P45973
# Sequence of CBX5 109-173 Chromo_shadow (domain begin residue: 109, domain end residue: 173), P45973 (P45973 whole entry): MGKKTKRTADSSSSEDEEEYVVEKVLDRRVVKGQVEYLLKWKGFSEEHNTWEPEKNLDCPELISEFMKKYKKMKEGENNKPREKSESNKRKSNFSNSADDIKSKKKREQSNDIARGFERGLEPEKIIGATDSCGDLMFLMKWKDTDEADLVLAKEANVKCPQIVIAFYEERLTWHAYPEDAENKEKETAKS
# Description: as §1
# [8] = molecular target: T3, CD2BP2 256-341 GYF (domain begin …
# Description: as §1
# [9] = molecular target: DEPDC6 132-222 DEP (domain begin residue: 132, domain end residue: 222)
# Description: as §1
binder,measurement,setting,value
VSYPLVDLSDWHMWTN,phage ELISA signal ratio,[1],20.8
EPFMVAWESFMLTHAM,phage ELISA signal ratio,[2],7.49
GETHLMFSNMMEFYKY,phage ELISA signal ratio,[3],19.9
LNWWTYEELQDLEQFT,phage ELISA signal ratio,[4],22.8
MSDPPTLEHWEYMSWE,phage ELISA signal ratio,[5],12
LAGFHPWFSEMLAEYH,phage ELISA signal ratio,[3],8.33
QQWDPSWYYPQELVKM,phage ELISA signal ratio,[4],20.5
GMSPLIEWPEEWWWLD,phage ELISA signal ratio,[1],21
QFDLWMRNVMLDFWAD,phage ELISA signal ratio,[3],11.2
DQQQWDDMDWLATWML,phage ELISA signal ratio,[1],32.5
DDGWMMDWWHQAQLQM,phage ELISA signal ratio,[3],6.22
EMLAGNEFRAMMDEYY,phage ELISA signal ratio,[3],7.5
GWEPQWFPSEHLADGN,phage ELISA signal ratio,[4],7.45
IDYESIFYEGMHWHTL,phage ELISA signal ratio,[4],22.1
WPNLEWMWDDEDMQFH,phage ELISA signal ratio,[1],15.5
WELQWDAIWGFPDELA,phage ELISA signal ratio,[1],30.6
RDEAHMEWHFPSIWLT,phage ELISA signal ratio,[6],16.2
DWAQVLWQDAHDWPVY,phage ELISA signal ratio,[1],23.9
THSEQWFETLMWNFHN,phage ELISA signal ratio,[3],3.26
GPLAWFLEDPYSSRVG,phage ELISA signal ratio,[4],11.1
QFLPTTWQDYLLYMDQ,phage ELISA signal ratio,[7],3.39
EQVSFMHEWHQRFWQT,phage ELISA signal ratio,[2],9.81
SDGDLIWWDWAYNAEQ,phage ELISA signal ratio,[1],15.9
TAPPGYGARYMETPYV,phage ELISA signal ratio,[8],16.9
WQATDYPQQPPPGWKE,phage ELISA signal ratio,[8],18.9
IWWEQLHQDDWQAIWA,phage ELISA signal ratio,[9],15.1
QEFMSISYPPGMPQDP,phage ELISA signal ratio,[8],14.4
WLDYNDWLEMDHWEYV,phage ELISA signal ratio,[1],23.8
DLMWWPETELHQGSWS,phage ELISA signal ratio,[1],17.3

# From the supplement of paper PMC7724964
